# TDP1 cell CPT: growth inhibition of DT40 Tdp1-/-;hTDP1 cells with camptothecin (screen for TDP1 inhibitors) | chicken DT40 Tdp1-/-;hTDP1 cells + 20 nM CPT, ATP luminescence, 48 h | Potency, µM (top dose mostly 46.2 µM), without a hit: at the highest dose activity change, negative = growth inhibition, hits mostly inhibitors | 420,000 tested, 12% active | AID 686979; further: potency means the concentration at half of the fitted maximal effect; nearly all actives have a fitted effect of over 55% in size
#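 Cell growth measured by CellTiter-Glo luminescence after a minimum 48 h, 37 C compound exposure with 20 nM CPT in Tdp1-knockout DT40 cells stably expressing hTDP1, seeded 400/well; qHTS titration format.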
# HT1080NT lethal: kills 2HG-producing HT-1080-NT fibrosarcoma cells | HT-1080-NT fibrosarcoma viability, CellTiter-Glo ATP luminescence, 48 h | Potency, µM (doses to about 46.1 µM), for the others: at the highest dose activity, negative = less viability, usual class: cytotoxic | 360,000 tested, 1.6% active;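 further: NT is the 2HG producing partner of a matched IDH1 knockdown line; potency means the concentration at half of the fitted maximal effect; 0% = DMSO-treated cells and -100% = media-only wells without cells; nearly all actives have a fitted effect of over 55% in size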
#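 HT-1080-NT fibrosarcoma cells (2HG-overproducing), 750 cells/well in RPMI with 5% FBS, dosed after 2 h and incubated 48 h at 37C. CellTiter-Glo luminescence normalized to DMSO and no-cell wells; concentration-response curves fitted and classed.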
# TDP1 cell noCPT: qHTS for Inhibitors of human tyrosyl-DNA phosphodiesterase 1 (TDP1): qHTS in cells in absence of CPT | AID 686978, 2013 | 420,000 tested, 15% active | DT40 Tdp1-/- hTDP1 cells, no CPT, ATP luminescence, 48 h | Potency, µM (highest dose often 46.2 µM), inactives show at the highest dose activity change, negative = growth inhibition, hits mostly inhibitors; further: potency means the concentration at half of the fitted maximal effect; nearly all actives have a fitted effect of over 55% in size
#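 DT40 Tdp1-/-;hTDP1 cells, no CPT (DMSO vehicle only), 400 cells/well; compounds pin-transferred; ≥48 hr, 37 °C; CellTiter-Glo 30 min RT dark, luminescence read.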
# HT1080 IDH1KD tx: kills HT-1080 cells with IDH1 knockdown; HT-1080 IDH1 knockdown viability, ATP luminescence, 48 h; Potency, µM (highest dose often 46.1 µM), for inactives: at the highest dose activity, negative = toxicity, actives largely listed as cytotoxic; 360,000 tested, 2% active;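 further: potency means the concentration at half of the fitted maximal effect; 0% = DMSO wells and -100% = cell-free medium wells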
#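 Assay cells: HT-1080 with IDH1 knockdown, 750 per well, RPMI/5% FBS. Exposure: 48 h at 37 °C following 2 h pre-incubation. Read: CellTiter-Glo luminescence; fitted concentration-response, curve class assigned.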
# ALOX12 inh: blocks human arachidonate 12S-lipoxygenase; P18054; purified 12hLO, xylenol orange hydroperoxide absorbance; Potency, µM (top dose mostly 108 µM), without a hit: top-dose activity change, negative = inhibition, most hits filed as inhibitors; 580,000 tested, 1.1% active; further: potency means the concentration at half of the fitted maximal effect
# Target sequence (P18054 whole entry, looked up): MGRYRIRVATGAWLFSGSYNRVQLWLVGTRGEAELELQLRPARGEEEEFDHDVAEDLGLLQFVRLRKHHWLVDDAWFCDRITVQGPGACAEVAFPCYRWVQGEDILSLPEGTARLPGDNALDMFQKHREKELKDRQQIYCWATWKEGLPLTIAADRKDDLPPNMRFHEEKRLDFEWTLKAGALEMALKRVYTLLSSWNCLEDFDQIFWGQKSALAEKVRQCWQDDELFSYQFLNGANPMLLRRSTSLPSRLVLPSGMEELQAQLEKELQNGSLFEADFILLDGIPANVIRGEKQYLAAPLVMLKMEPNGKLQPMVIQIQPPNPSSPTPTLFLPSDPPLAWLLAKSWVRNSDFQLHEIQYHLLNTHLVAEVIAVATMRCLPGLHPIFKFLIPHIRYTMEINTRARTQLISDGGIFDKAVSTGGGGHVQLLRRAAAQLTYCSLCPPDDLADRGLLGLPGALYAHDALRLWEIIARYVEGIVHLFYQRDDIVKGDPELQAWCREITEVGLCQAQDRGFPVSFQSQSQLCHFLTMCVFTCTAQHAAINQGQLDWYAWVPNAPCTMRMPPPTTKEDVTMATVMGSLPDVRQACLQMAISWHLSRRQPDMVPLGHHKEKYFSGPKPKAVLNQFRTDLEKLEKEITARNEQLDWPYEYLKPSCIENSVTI
#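 Purified human 12hLO at 150 nM in 25 mM Hepes, 0.01% Triton X-100, pH 7.0, preincubated 15 min at room temperature with compound. Reaction started with 40 uM arachidonic acid, 30 min at room temperature. Hydroperoxide measured by Fe-xylenol orange, 573/405 nm absorbance ratio.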
# IL-1B inflam inh: blocks inflammasome-driven IL-1 beta release; AID 743279; activity change, % at 57.5 µM; 360,000 tested, 4.7% active; THP-1 LPS/ATP IL-1B secretion, AlphaLISA, 16 h; active compounds read low; in the data active means activity change below about -50%; inconclusive means mostly about -30% to -49%
#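 Secreted IL-1B measured by AlphaLISA bead assay after 16 h compound exposure of THP-1 cells; compounds (final up to 57.5 uM) added 1 h before LPS (250 ng/mL) and ATP (1.25 mM) stimulation; lower signal means less secretion.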
# * marks the source's active call; other numbers are inactive results; ? = inconclusive; nt = not tested or not shown; ! = not confirmed by another sample; [ ] = dose if it differs, or a comment. Many of the other results were omitted from the sample, so hits are more common in it than they were. Unless noted, the call rests on the fitted dose curve; in most records, active means well fitted curve in the direction sought with a large enough effect; inconclusive means small, poorly fitted or top-dose-only effect, or another doubt; inactive means no such curve, though single readings can be large; an effect the other way counts as inactive or inconclusive. Unless noted, on the % scale 0 is the no-effect control and ±100 the full control effect.
SMILES,TDP1 cell CPT,HT1080NT lethal,TDP1 cell noCPT,HT1080 IDH1KD tx,ALOX12 inh,IL-1B inflam inh
CCCCC(=O)N(C)c1c(CC)nc2c(OCCOc3ccc(F)cc3)cccn12,15µM*,-2%,18µM*,-12%,4%,-23
CC(=O)N1CCC2(CC1)CN(C(=O)C1CCN(C)CC1)Cc1ccccc1O2,nt,nt,nt,nt,10%[6.33 µM],nt
COC(=O)[C@H]1CN(C(=O)NC(C)C)CCN1S(C)(=O)=O,nt,nt,nt,nt,-15%[176 µM],nt
O=C(CN1CCN(c2ccccc2Cl)CC1)NC1CCCc2ccccc21 (stereo not drawn),?,0%,?,0%,-24%,-59*
O=C(CSc1nc2ccccc2[nH]1)c1ccc(Cl)s1,-2%,5%,-1%,6%,-15%,3
CN(C)C(=S)NC(=O)C12CC3CC(C)(CC(C)(C3)C1)C2,?,4%,?,10%,372%,6
CC1CCN(S(=O)(=O)c2ccc3c(c2)N(CC(=O)N2CCN(c4ccccc4)CC2)C(=O)CO3)CC1,nt,nt,nt,nt,-22%,nt
COc1cccc(C(=O)NNC2=C(C(=O)C(F)(F)F)CCC2)c1,2.1µM*,?,1.5µM*,12µM*,217%,122
Cc1ccc(CNC(=S)NC2CCC(C(C)(C)C)CC2)cc1 (stereo not drawn),?,7%,23µM*,-12%,?,25
COC(=O)N1C(=O)[C@](CC(C)C)(c2ccccc2)N1C(=O)OC,21µM*,5%,16µM*,-4%,-22%,nt
COc1ccc(C(c2nnnn2C(C)(C)C)N2CCN(c3nc4ccccc4s3)CC2)cc1OC (stereo not drawn),?,11%,2%,0%,-6%,0
CCOC(=O)N/N=C\c1ccccc1OC/C=C/c1ccccc1,?,?,?,?,222%,-11
CCN1C(=O)/C(=C\c2nc3ccccc3c(=O)n2CC)c2ccccc21,16µM*,-16%,29µM*,-25%,-15%,-86*
O=C(N/N=C/c1ccncc1)c1cccc([N+](=O)[O-])c1,nt,nt,nt,nt,1%,nt
CCc1nc(SCC(=O)Nc2cc(C)on2)c2c(=O)n(C)c(=O)n(C)c2n1,?,-4%,?,2%,48%,7
Cc1ccc(N(CC(=O)NCC2CCCO2)S(=O)(=O)c2ccccc2)cc1 (stereo not drawn),nt,nt,nt,nt,-1%,nt
CSc1nsc(SC)c1C(=O)N1CCN(S(=O)(=O)c2ccc(C)cc2)C1C(C)C (stereo not drawn),?,?,?,-3%,29%,13
Cc1cccc(N2CCN(C(=O)c3cc4c(=O)oc5ccccc5c4s3)CC2)c1C,-17%,nt,1%,nt,-3%,nt
CCOC(=O)c1ccc(NC(=O)c2cc[n+]([O-])cc2)cc1,nt,nt,nt,nt,9%,nt
CCc1ccc2oc(C(=O)Nc3cccnc3)c(C)c2c1,16µM*,-13%,23µM*,-15%,nt,-4
Cn1cc(CN2CCCC(COc3ccccc3C(=O)N3CCCC3)C2)c2ccccc21 (stereo not drawn),nt,nt,nt,nt,-13%,nt
CNC(=O)NC(=O)C(C)N(C)CCCCc1ccccc1 (stereo not drawn),nt,nt,nt,nt,4%,nt
c1ccc(Cc2nn3c(Cn4nnc5ccccc54)nnc3s2)cc1,?,-21%,-25%,-16%,56µM*,-5
CCOC(=O)C1(Cc2ccccc2C)CCCN(S(=O)(=O)CC)C1 (stereo not drawn),?,0%,23µM*,7%,0%,4
CCCOc1cccc(C(=O)NC(=S)Nc2cccc(NC(=O)c3ccccc3Cl)c2)c1,?,-4%,?,-13%,13µM*,-7
SMILES,TDP1 cell CPT,HT1080NT lethal,TDP1 cell noCPT,HT1080 IDH1KD tx,ALOX12 inh,IL-1B inflam inh
O=C(NNc1nc(=O)c2cccnc2s1)c1ccccc1O,0.0052µM*,-27%,0.016µM*,?,6%,118
CCN(CC)S(=O)(=O)c1cccc(C(=O)/C=C2/N(C)c3ccccc3C2(C)C)c1,21µM*,-11%,15µM*,-11%,-13%,?
O=C(NCc1ccc2c(c1)OCO2)c1c(F)c(F)c(F)c(F)c1F,-9%,-15%,4%,0%,0%,-65*
c1ccc2c(c1)oc1c(NCC3CCCO3)ncnc12 (stereo not drawn),?,-2%,18µM*,-11%,?,117
CC(C)C[C@@H](CSc1ccccc1)N1CCN(CC(C)C)CCC1=O,29µM*,5%,14µM*,4%,5%,-4
Cc1ccc(C(=O)NNC(=O)c2ccco2)cc1,-4%,-6%,4%,3%,1%,-9
Cc1ccc(Nc2nc(N)nc(CN3CCc4ccccc4C3)n2)cc1,18µM*,-17%,?,-7%,7%,?
COc1ccc(CCNC(=O)c2ccc(CNS(=O)(=O)c3cccc(Cl)c3)cc2)cc1OC,?,-20%,23µM*,-17%,4%,-12
COc1ccc(-c2nnn(CC(=O)N(CC(=O)NC3CCCC3)c3ccccc3)n2)cc1OC,?,2%,15µM*,8%,17%,-2
COc1cc(OC)cc(C(=O)Nc2nc(CC(=O)NCc3ccc(F)cc3)cs2)c1,12µM*,?,8.2µM*,?,?,1
Cc1ccc(NS(=O)(=O)c2cccc(C(=O)NCC(c3ccco3)N3CCCCC3)c2)cc1 (stereo not drawn),26µM*,-6%,?,2%,nt,7
CCCCN(C)C(=O)c1ccc2c(c1)N(Cc1ccc(F)cc1)C(=O)c1ccccc1S2(=O)=O,16µM*,nt,16µM*,nt,-6%,nt
CCc1nc2c(OCC(=O)c3ccc(F)cc3)cccn2c1N(C)C(=O)c1ccc(OC)cc1,-15%,-1%,-5%,3%,-22%,-12
Cn1c(NC(=O)c2ccc(F)cc2)c(-c2cccs2)c(=O)c2ccccc21,?,9%,?,-6%,-2%,-58*
CC(N)=Nc1ccc([N+](=O)[O-])cc1,-10%,19%,-3%,13%,14%,6
C#Cc1ccc2c(c1)COc1c3ccccc3nn1-2,10µM*,-4%,?,-6%,1%,-7
COC(=O)c1cc2c(Cl)c(Cl)ccc2[nH]1,nt,nt,nt,nt,-31%,nt
